Experimental data: the OligoGym collection
Note: reference of the scale not given here.

These sequences were tested against CNPPD1 (assay: pooled miR-30 sensor sort-seq; sequence = guide strand). Details: shRNA.
TTACTGGCCACCATCATGGAGA gave a sensor-assay potency score (higher = more potent) of -0.834. Sequence TAGAGCCTCCTTCGGATCCGGG has a sensor-assay potency score (higher = more potent) of -1.33. With ATGAGCTACGTATTTCTTCTGG the sensor-assay potency score (higher = more potent) was -0.315. TTCGTCGTTGAAGACCTCCTCC showed a sensor-assay potency score (higher = more potent) of 0.0687. Sequence TTCGACAGCAATGTCTGCCACC has a sensor-assay potency score (higher = more potent) of -0.8. TGAAAAGGGAACATTGCTGAGG was tested, and the sensor-assay potency score (higher = more potent) was -0.362. TCTCTCTGGAGCTTCTGGCAAA gave a sensor-assay potency score (higher = more potent) of -0.958. Work on TAGTCTGGGTTTCGGTGCCGGA yielded a sensor-assay potency score (higher = more potent) of -1.29. TTCAATGTACACCAGAGCCAGC showed a sensor-assay potency score (higher = more potent) of -1.25. TCTGTGTAGGTGTACCAGCCTC gave a sensor-assay potency score (higher = more potent) of -1.36. Sequence TATTTCTTCTGGAGTCGGCGAA has a sensor-assay potency score (higher = more potent) of -0.148. Sequence TATGCCACAGCTAACAGGCAAG has a sensor-assay potency score (higher = more potent) of -1.37.

The sequences below were run against CNTD1 in the same assay as above. Details: shRNA.
For TTTTGGATGAAAGCACTTGCTG, the sensor-assay potency score (higher = more potent) was -1.34. For TAAACTTGTTGACAAGCTGCTG, the sensor-assay potency score (higher = more potent) was -0.0466. TAAGAGAACTCAGCAATGCTTG was tested, and the sensor-assay potency score (higher = more potent) was -0.451. For TTACCATAAACCTTTCTAGGAT, the sensor-assay potency score (higher = more potent) was -0.637. Work on AAACTTGTTGACAAGCTGCTGT yielded a sensor-assay potency score (higher = more potent) of 0.446. Work on TTTGGATGAAAGCACTTGCTGC yielded a sensor-assay potency score (higher = more potent) of -0.907. With TTCATGCAGAAGATAGACCAGG the sensor-assay potency score (higher = more potent) was -0.656. In the case of TTTAGTGTGTAGATAGCCTAGA, the sensor-assay potency score (higher = more potent) is reported as 0.238. With TTCTAGGATTTCTACAGCCTGG the sensor-assay potency score (higher = more potent) was -0.787. Work on TCTCTTATTATCTCTTGGCTGG yielded a sensor-assay potency score (higher = more potent) of -0.35. TAGACTGCTGTCTCCCCGGAGT gave a sensor-assay potency score (higher = more potent) of -0.817.

These sequences were tested against COBRA1 in the same assay as above. Details: shRNA.
With TGACACTCGCTCCAGCAGCTTG the sensor-assay potency score (higher = more potent) was -1.51. For TTTTTTCTCCGGAACCTTGGGC, the sensor-assay potency score (higher = more potent) was 0.129. TTCTTGTTCCTCTGCTTGGTGA showed a sensor-assay potency score (higher = more potent) of -1.3. In the case of TTCTCTGTCTGGAACTGCTCGA, the sensor-assay potency score (higher = more potent) is reported as -0.254. TTGCTGTCCACGAACCGCTCTC showed a sensor-assay potency score (higher = more potent) of -0.427. TTCTGATCCACATTGAAAGTGT gave a sensor-assay potency score (higher = more potent) of -0.064. Sequence AAACTTAGTGAAGCTTTCGGGA has a sensor-assay potency score (higher = more potent) of -0.764. TACAGCTTCACGTTCTTCCCCA showed a sensor-assay potency score (higher = more potent) of 0.123. For TTGGATATGAGACTGGGGCTTT, the sensor-assay potency score (higher = more potent) was -0.217. Work on ATGAGCTCTACCTCCATCTTGG yielded a sensor-assay potency score (higher = more potent) of -0.766. In the case of ATGAGCATCGGGAGGAACCTGG, the sensor-assay potency score (higher = more potent) is reported as -1.62.

What follows are sequences tested against COG2 in the same assay as above. Details: shRNA.
With TTCCACTTCTTATTGAAGCTGT the sensor-assay potency score (higher = more potent) was 0.407. For TTGACAAACACAGAGTATCGTG, the sensor-assay potency score (higher = more potent) was -0.356. For TTCTGTGGCAATTCTCTCCAAA, the sensor-assay potency score (higher = more potent) was -0.386. TTGTTTGAGCTTATCCTTGTGT was tested, and the sensor-assay potency score (higher = more potent) was 0.0501.
